In PubChem BioAssay AID1224858 (National Center for Advancing Translational Sciences (NCATS), 2016):
Results filed as inconclusive are left out. Activity calls are given as the source filed them. Calls come from the whole dose curve; as a rule, active = well fitted inhibition curve with a large enough effect; inconclusive = small, poorly fitted or top-dose-only effect; inactive = no such curve, though single readings can be large or run the other way.

assay: Confirmation assay for measurement of the activity of small molecule inhibitors on Zika virus induced Caspase-3 activity in human astrocytes; details: ZIKV-induced caspase-3/7 luminescence, 6 h; series mostly up to 46.1 µM; activity, negative = inhibition: at the top concentration
Excerpt: National Center for Advancing Translational Sciences [NCATS] Johns Hopkins University School of Medicine Florida State University Assay Overview: Increase in the Caspase-3 activity indicates an activation of apoptosis cell death pathway caused by Zika virus infection in certain types of neuronal cells including human neural progenitor cells (hNPCs), astrocytes, and astrocytoma cell line (SNB-19). This cell-based caspase-3 activity assay measures the increased caspase-3 activity in the human astrocytes after a 6-hour Zika virus infection with a luminescence readout. A decrease in the luminescence signal in this assay by small molecule treatment indicates an inhibitory effect of that small molecule on the Zika virus induced caspase-3 activity that may correlate with its effect on reduction of Zika virus caused cell death.
Assay Protocol Summary: The medium for astrocytes contains AM basal medium (ScienCell, Cat.# 1801), AGS (ScienCell, Cat.# 1801), 10% FBS, and 1% Pen/Strep. A Caspase-Glo 3/7 assay kit (catalog number G8092; Promega, Madison, WI) was used to detect caspase-3 activity induced by Zika virus infection in human cells. The reagent mixture was reconstituted as described in the protocol from the manufacturer. Polystyrene tissue culture treated and PDL coated white plates were obtained from Greiner Bio-One (Monroe, NC). Cells were seeded in 384- or 1536-well assay plates and cultured at 37 C with 5% CO2 for 16 to 20 hours. The typical cell seeding density in the 1536-well plate assay is 350 cells/well in 3 ul medium for astrocytes in tissue culture treated plates. Compounds were added to cells and incubated for one hour before addition of ZIKV solution to cells (2 FFU/cell). After incubation at 37 C with 5% CO2 for 6 hours, the reagent mixture of Caspase-Glo 3/7 assay kit was added to each well, followed by incubation at room temperature for 30 minutes. The luminescence intensity of the assay plates was measured using a ViewLux plate reader (PerkinElmer). Data were normalized by using the cell-containing wells without ZIKV as a negative control (0% induction of caspase 3/7 activity) and wells containing ZIKV infected cells (Caspase-3 activity induced) as a positive control (100% induction of caspase 3 activity). The percentage inhibitions of the increased Caspase-3 activity by small molecule inhibitors were then calculated.

activity, negative = inhibition, inactive:
COc1cc(NC(C)CCCN)c2ncccc2c1 (stereo not given) 3.92%
CC1=C(CO)C(=O)O[C@@H]([C@@H](C)[C@H]2CC[C@H]3[C@@H]4C[C@H]5O[C@]56[C@@H](O)C=CC(=O)[C@]6(C)[C@@H]4CC[C@]23C)C1 -6.03%
Cc1c(N)c(=O)n(-c2ccccc2)n1C 7.53%
O=S(=O)(O)CCSSCCS(=O)(=O)O 2.17%
CCCCC1C(=O)N(c2ccccc2)N(c2ccc(O)cc2)C1=O (stereo not given) -36.2%
Cc1c(NC(=O)c2ccc(C(C)(C)C)cc2)cccc1-c1cn(C)c(=O)c(Nc2ccc(C(=O)N3CCOCC3)cc2)n1 -4.1%
O=C(O)[C@H](CC(=O)N1C[C@@H]2CCCC[C@H]2C1)Cc1ccccc1 1.15%
O=c1cc(-c2ccccc2)oc2cc(O)c(O)c(O)c12 -14%
Cc1ccc(C(=O)c2ccc(CC(=O)O)n2C)cc1 -0.261%
NC1CCC(Nc2nc(Nc3ccc(C(=O)N4CCCCC4)cc3)c3ncn(-c4cccc(F)c4)c3n2)CC1 (stereo not given) 55.7%
CC=CC[C@@H](C)C(=O)[C@H]1C(=O)N[C@@H](C(C)C)C(=O)N(C)CC(=O)N(C)[C@@H](CC(C)C)C(=O)N[C@@H](C(C)C)C(=O)N(C)[C@@H](CC(C)C)C(=O)N[C@@H](C)C(=O)N[C@H](C)C(=O)N(C)[C@@H](CC(C)C)C(=O)N(C)[C@@H](CC(C)C)C(=O)N(C)[C@@H](C(C)C)C(=O)N1C 3.51%
CNC1[C@H](O)C(O[C@@H]2C(O)C(O[C@H]3O[C@H]([C@@H](C)NC)CC[C@H]3N)[C@@H](N)C[C@H]2N)OC[C@]1(C)O (stereo not given in full) 27.9%
COc1cc2nc(-c3ccc(N4CCN(C)CC4)cc3)nc(NCCN3CCOCC3)c2cc1OC -9.03%
CCCCCCCCCCCC(=O)[O][Sn]([CH2]CCC)([CH2]CCC)[O]C(=O)CCCCCCCCCCC -15%
CCN1/C(=C/C=C/c2sc3ccccc3[n+]2CC)Sc2ccccc21 11.1% [at 23.8 µM]

Potency, active:
Cc1cccc(/C=C/c2ccccc2)n1 10.9 µM
COCCn1c2c([n+](Cc3cnccn3)c1C)C(=O)c1ccccc1C2=O 5.48 µM
CC(C)Oc1ccc2c(=O)c(-c3ccccc3)coc2c1 10.9 µM
CC(=O)Oc1ccccc1C(=O)Nc1ncc([N+](=O)[O-])s1 1.58 µM
Nc1ccc(-c2ccc3ccccc3n2)cc1 4.35 µM
COc1ccc(C=CC(=O)Nc2ccccc2C(=O)O)cc1OC 17.3 µM
Cc1cc(O)c2c(c1)C(=O)c1cc(O)cc(O)c1C2=O 2.75 µM
COc1ccc(-c2coc3cc(O)ccc3c2=O)cc1 15.5 µM
NC(=O)c1cccc2[nH]c(-c3ccc([C@H]4CCCN4)cc3F)nc12 13.8 µM
CCC(C(=O)O)c1ccc(N2Cc3ccccc3C2=O)cc1 (stereo not given) 6.9 µM
Oc1cc(O)cc(/C=C/c2ccc(O)c(O)c2)c1 6.9 µM
CS(=O)(=O)c1ccc(-c2cn3ccccc3n2)cc1 7.74 µM
CN1CC(=O)N/C1=N/C(=O)Nc1cccc(Cl)c1 10.9 µM
Clc1ccccc1-c1nc(-c2ccncc2)no1 6.15 µM
COc1cc2nc(N3CCN(C(=O)C4CCCO4)CC3)nc(N)c2cc1OC (stereo not given) 10.9 µM
CC(O)=C(C#N)C(=O)Nc1ccc(C(F)(F)F)cc1 1.09 µM
O=C(O)c1ccccc1Nc1cccc(C(F)(F)F)c1 6.9 µM
CCCS(=O)c1ccc2nc(NC(=O)OC)[nH]c2c1 (stereo not given) 13.8 µM
Cc1nc(-c2ccc(OCC(C)C)c(C#N)c2)sc1C(=O)O 2.18 µM
CC1(C)OC2=C(C(=O)c3ccccc3C2=O)[C@H](NCc2ccccc2)[C@H]1O 35.5 µM
Cc1ccc(O)c(-n2nc3ccccc3n2)c1 7.74 µM
N#C/C(=C\c1ccc(O)c(O)c1)C(=O)Nc1ccccc1 21.8 µM
O=C(O)CCC(=O)c1ccc(-c2ccccc2)cc1 19.5 µM
c1ccc2[nH]c(-c3cscn3)nc2c1 9.75 µM
O=c1c2ccccc2nc2n1CCc1c-2[nH]c2ccccc12 4.89 µM
